Measured values as given in PubChem BioAssay AID1159580 (chemical genetic matrix, 2015).
The campaign covered roughly 5,500 compounds. About 2,000 (36%) were called active. Roughly 18% stayed inconclusive and do not appear here. Cut-off read from the data, not from the text of the source: active = normalized growth mostly below about 0.91 (no sharp cut-off); inconclusive = no clear call, values can overlap the other calls; inactive = mostly above about 0.92. This is one part of the list.

Test: chemical genetic growth profiling, strain panel (AID 1159580);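 note: tested at 20 µM; growth read once vehicle control cultures reached saturation at 30 °C; 1 = growth at the plate median or of vehicle wells; lower values mean less growth of the strain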
Settings: S. cerevisiae deletion strains, growth OD
[1] = locus YCL061C, strain MRC1, active compounds read low
[2] = locus YDR150W, strain NUM1, active compounds read low
[3] = locus YHR030C, strain SLT2, active compounds read low
[4] = locus YJL187C, strain SWE1, active compounds read low
[5] = locus YMR307W, strain GAS1, active compounds read low
[6] = locus YNL153C, strain GIM3, active compounds read low
[7] = locus YNL322C, strain KRE1, active compounds read low
[8] = locus YPL055C, strain LGE1, active compounds read low

Measured: normalized growth

Cc1ccc2cc(C)c(C)cc2c1
inactive: locus YAL013W, strain DEP1, active compounds read low 0.994 | locus YBR229C, strain ROT2, active compounds read low 0.991 | [1] 0.992 | locus YDL101C, strain DUN1, active compounds read low 1.02 | [2] 1.05 | locus YEL061C, strain CIN8, active compounds read low 1 | locus YGR078C, strain PAC10, active compounds read low 0.99 | [3] 0.729 | locus YHR087W, strain rtc3, active compounds read low 1.01 | [4] 0.993 | locus YJR043C, strain POL32, active compounds read low 0.989 | locus YJR075W, strain HOC1, active compounds read low 0.961 | locus YLR039C, strain RIC1, active compounds read low 0.897 | locus YLR058C, strain SHM2 (second series), active compounds read low 0.992 | locus YLR085C, strain ARP6, active compounds read low 0.949 | locus YLR262C, strain YPT6, active compounds read low 0.831 | locus YML094W, strain GIM5, active compounds read low 1 | locus YMR219W, strain ESC1, active compounds read low 1.01 | locus YMR263W, strain SAP30, active compounds read low 1 | [5] 0.742 | [6] 0.952 | locus YNL298W, strain CLA4 (second series), active compounds read low 0.957 | [7] 0.985 | locus YNR030W, strain Alg12, active compounds read low 0.958 | locus YOL006C, strain TOP1, active compounds read low 0.902 | [8] 1.02 | locus YPL241C, strain CIN2, active compounds read low 0.995 | locus YPR135W, strain CTF4, active compounds read low 0.899

CC(C)(N=NC(C)(C)C(=N)N)C(=N)N
inactive: locus YAL021C, strain ccr4, active compounds read low 0.995 | locus YAL026C, strain drs2, active compounds read low 1.05 | locus YAL030W, strain snc1, active compounds read low 1.02 | locus YBL061C, strain skt5, active compounds read low 1.02 | locus YBR009C, strain hhf1, active compounds read low 1.07 | locus YBR023C, strain chs3, active compounds read low 1.02 | locus YBR171W, strain sec66, active compounds read low 1.03 | locus YBR231C, strain swc5, active compounds read low 1.04 | locus YBR279W, strain paf1, active compounds read low 1.03 | locus YCL011C, strain gbp2, active compounds read low 1.03 | locus YCL016C, strain dcc1, active compounds read low 1.03 | [1] 1.03 | locus YCL069W, strain vba3, active compounds read low 1.02 | locus YCR088W, strain abp1, active compounds read low 1.02 | locus YDL005C, strain med2, active compounds read low 1.03 | locus YDL040C, strain nat1, active compounds read low 1.02 | locus YDR001C, strain nth1, active compounds read low 1.02 | locus YDR069C, strain doa4, active compounds read low 1.03 | locus YDR137W, strain rgp1, active compounds read low 0.998 | locus YDR159W, strain sac3, active compounds read low 1.05 | locus YDR195W, strain ref2 1 | locus YDR297W, strain sur2, active compounds read low 1.02 | locus YDR334W, strain swr1, active compounds read low 1.03 | locus YDR335W, strain msn5, active compounds read low 1.02 | locus YDR392W, strain spt3, active compounds read low 0.98 | locus YEL003W, strain gim4, active compounds read low 1.03 | locus YEL037C, strain rad23, active compounds read low 1.02 | locus YEL061C, strain CIN8 (second series), active compounds read low 1.02 | locus YER015W, strain faa2, active compounds read low 1.03 | locus YER016W, strain bim1, active compounds read low 1.04 | locus YER111C, strain swi4, active compounds read low 1.03 | locus YER155C, strain BEM2 (second series), active compounds read low 1.03 | locus YFR010W, strain ubp6, active compounds read low 1.03 | locus YGL167C, strain pmr1, active compounds read low 1.03 | locus YGL173C, strain kem1, active compounds read low 1.05 | locus YGL227W, strain vid30, active compounds read low 1.02 | locus YGL240W, strain doc1, active compounds read low 1.04 | locus YGL253W, strain hxk2, active compounds read low 1.01 | locus YHR013C, strain ard1, active compounds read low 1.05 | locus YHR027C, strain rpn1, active compounds read low 1.03 | [3] 0.971 | locus YHR079C, strain IRE1, active compounds read low 0.971 | locus YHR142W, strain chs7, active compounds read low 0.965 | locus YJL092W, strain hpr5, active compounds read low 1.03 | locus YJL095W, strain BCK1 (second series), active compounds read low 1.02 | locus YJL095W, strain BCK1, active compounds read low 0.969 | locus YJL115W, strain asf1, active compounds read low 1.02 | locus YJL129C, strain trk1, active compounds read low 1.03 | locus YJL154C, strain vps35, active compounds read low 1.02 | locus YJL164C, strain tpk1, active compounds read low 1.02 | locus YJL166W, strain qcr8, active compounds read low 1.01 | [4] 1.02 | locus YJR066W, strain TOR1, active compounds read low 0.896 | locus YKL160W, strain elf1, active compounds read low 0.99 | locus YKR026C, strain gcn3, active compounds read low 1.02 | locus YKR091W, strain srl3, active compounds read low 1.02 | locus YLL001W, strain dnm1, active compounds read low 1.03 | locus YLL026W, active compounds read low 1.02 | locus YLL041C, strain sdh2, active compounds read low 1.02 | locus YLR027C, strain aat2, active compounds read low 1.03 | locus YLR113W, strain HOG1, active compounds read low 0.985 | locus YLR221C, strain rsa3, active compounds read low 1.02 | locus YLR258W, strain gsy2, active compounds read low 1.04 | locus YLR262C, strain YPT6 (second series), active compounds read low 1.03 | locus YLR320W, strain mms22, active compounds read low 1.07 | locus YLR342W, strain FKS1, active compounds read low 1.03 | locus YLR357W, strain rsc2, active compounds read low 1.06 | locus YLR370C, strain arc18, active compounds read low 1.03 | locus YLR384C, strain iki3, active compounds read low 1.02 | locus YML120C, strain ndi1, active compounds read low 1.04 | locus YMR058W, strain fet3, active compounds read low 1.03 | locus YMR125W, strain sto1, active compounds read low 1.04 | locus YMR129W, active compounds read low 1.01 | locus YMR205C, strain PFK2, active compounds read low 1.08 | locus YMR231W, strain pep5, active compounds read low 1.02 | locus YNL071W, strain lat1, active compounds read low 1.02 | locus YNL183C, strain NPR1, active compounds read low 0.906 | locus YNL209W, strain ssb2, active compounds read low 1.03 | locus YNL248C, strain rpa49, active compounds read low 0.99 | locus YNL322C, strain KRE1 (second series), active compounds read low 1.01 | locus YNR049C, strain mso1, active compounds read low 1.02 | locus YOR001W, strain rrp6, active compounds read low 1.02 | locus YOR070C, strain gyp1, active compounds read low 1.04 | locus YOR080W, strain dia2, active compounds read low 1.03 | locus YOR083W, strain WHI5, active compounds read low 0.988 | locus YOR106W, strain vam3, active compounds read low 0.886 | locus YOR231W, strain MKK1, active compounds read low 0.976 | locus YOR265W, strain rbl2, active compounds read low 1.02 | locus YOR270C, strain vph1, active compounds read low 1.02 | locus YOR290C, strain snf2, active compounds read low 1 | locus YPL051W, strain arl3, active compounds read low 1.01 | locus YPL078C, strain atp4, active compounds read low 0.983 | locus YPL106C, strain sse1, active compounds read low 1.05 | locus YPL240C, strain hsp82, active compounds read low 1.01 | locus YPL256C, strain CLN2, active compounds read low 0.979

C[C@H]1OC[C@@H](C[N+](C)(C)C)O1
inactive: locus YAL040C, strain CLN3, active compounds read low 1.01 | locus YCL061C, strain MRC1 (second series), active compounds read low 1.01 | [2] 1 | locus YDR363W, strain ESC2, active compounds read low 1.02 | locus YER002W, strain NOP16, active compounds read low 1.04 | [5] 1 | [6] 1.02 | locus YNL175C, strain NOP13, active compounds read low 1.02 | locus YNL197C, strain WHI3, active compounds read low 1 | locus YNL224C, strain SQS1, active compounds read low 1.02 | [7] 1.02 | locus YOR083W, strain WHI5 (second series), active compounds read low 1.03 | [8] 1.05
